Measurements from PubChem BioAssay AID1159580 (chemical genetic matrix, 2015).
About 2,000 (36%) of roughly 5,500 compounds were called active. About 18% were inconclusive and are not listed. Cut-off read from the data, not from the text of the source: active = normalized growth mostly below about 0.91 (no sharp cut-off); inconclusive = no clear call, values can overlap the other calls; inactive = mostly above about 0.92. The list shows a part of the results.

Assay: chemical genetic growth profiling, strain panel (AID 1159580);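 note: tested at 20 µM; growth read once vehicle control cultures reached saturation at 30 °C; 1 = growth at the plate median or of vehicle wells; lower values mean less growth of the strain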
Conditions: S. cerevisiae deletion strains, growth OD
[1] = locus YAR019C, strain CDC15, hits give low values
[2] = locus YBL105C, strain PKC1, hits give low values
[3] = locus YBR135W, strain CKS1, hits give low values
[4] = locus YBR136W, strain MEC1, hits give low values
[5] = locus YBR160W, strain CDC28, hits give low values
[6] = locus YDL017W, strain CDC7, hits give low values
[7] = locus YDL028C, strain MPS1, hits give low values
[8] = locus YDL101C, strain DUN1, hits give low values
[9] = locus YDL108W, strain KIN28, hits give low values
[10] = locus YDL132W, strain cdc53, hits give low values
[11] = locus YDL214C, strain PRR2, hits give low values
[12] = locus YDR052C, strain DBF4, hits give low values
[13] = locus YDR054C, strain cdc34, hits give low values
[14] = locus YDR226W, strain ADK1, hits give low values
[15] = locus YDR477W, strain SNF1, hits give low values
[16] = locus YER123W, strain YCK3, hits give low values
[17] = locus YER133W, strain GLC7, hits give low values
[18] = locus YFL009W, strain cdc4, hits give low values
[19] = locus YFL029C, strain CAK1, hits give low values
[20] = locus YFR003C, strain YPI1, hits give low values
[21] = locus YFR019W, strain FAB1, hits give low values
[22] = locus YFR028C, strain CDC14, hits give low values
[23] = locus YGR040W, strain KSS1, hits give low values
[24] = locus YGR052W, strain FMP48, hits give low values
[25] = locus YGR092W, strain DBF2, hits give low values
[26] = locus YHR030C, strain SLT2, hits give low values
[27] = locus YHR079C, strain IRE1, hits give low values
[28] = locus YHR082C, strain KSP1, hits give low values
[29] = locus YHR205W, strain SCH9, hits give low values
[30] = locus YIL147C, strain SLN1, hits give low values
[31] = locus YJL095W, strain BCK1, hits give low values
[32] = locus YJL128C, strain PBS2, hits give low values
[33] = locus YJL157C, strain FAR1, hits give low values
[34] = locus YJR016C, strain ILV3, hits give low values
[35] = locus YJR066W, strain TOR1 (second series), hits give low values
[36] = locus YJR066W, strain TOR1, hits give low values
[37] = locus YKL048C, strain ELM1, hits give low values
[38] = locus YKL067W, strain YNK1, hits give low values
[39] = locus YKL101W, strain HSL1, hits give low values
[40] = locus YKL193C, strain SDS22, hits give low values
[41] = locus YKL203C, strain TOR2, hits give low values
[42] = locus YLR113W, strain HOG1, hits give low values
[43] = locus YLR133W, strain CKI1, hits give low values
[44] = locus YLR403W, strain SFP1, hits give low values
[45] = locus YML070W, strain DAK1, hits give low values
[46] = locus YMR001C, strain CDC5, hits give low values
[47] = locus YMR205C, strain PFK2 (second series), hits give low values
[48] = locus YMR277W, strain FCP1, hits give low values
[49] = locus YNL006W, strain LST8, hits give low values
[50] = locus YNL020C, strain ARK1, hits give low values
[51] = locus YNL161W, strain CBK1, hits give low values
[52] = locus YNL183C, strain NPR1, hits give low values
[53] = locus YNL207W, strain RIO2, hits give low values
[54] = locus YNL222W, strain SSU72, hits give low values
[55] = locus YNL307C, strain MCK1 (second series), hits give low values
[56] = locus YOL078W, strain AVO1, hits give low values
[57] = locus YOL136C, strain PFK27, hits give low values
[58] = locus YOR061W, strain CKA2, hits give low values
[59] = locus YOR119C, strain RIO1, hits give low values
[60] = locus YOR231W, strain MKK1, hits give low values
[61] = locus YOR329C, strain SCD5, hits give low values
[62] = locus YPL031C, strain PHO85, hits give low values
[63] = locus YPL153C, strain RAD53, hits give low values
[64] = locus YPL204W, strain HRR25, hits give low values
[65] = locus YPL209C, strain IPL1, hits give low values
[66] = locus YPL256C, strain CLN2, hits give low values
[67] = locus YPR025C, strain CCL1, hits give low values
[68] = locus YPR106W, strain ISR1, hits give low values
[69] = locus YPR111W, strain DBF20, hits give low values
[70] = strain NNK1, hits give low values
[71] = strain TSCII, hits give low values

Measured: normalized growth

O=S(=O)(Nc1cc(C(F)(F)F)cc(C(F)(F)F)c1)c1ccc(Cl)s1
active: [12] 0.891 | [21] 0.772 | [25] 0.369 | [26] 0.246 | [27] 0.51 | [28] 0.48 | [37] 0.701 | [39] 0.685 | [42] 0.55 | [57] 0.67 | [60] 0.558 | [63] 0.617 | [64] 0.628 | [66] 0.475
inactive: [1] 0.927 | [2] 0.921 | [3] 0.93 | [4] 0.922 | [5] 0.923 | [6] 0.925 | [7] 0.928 | [8] 0.942 | [9] 0.939 | [10] 0.925 | [11] 0.818 | [13] 0.926 | [14] 0.914 | [15] 0.808 | [16] 0.622 | [17] 0.83 | [18] 0.92 | [19] 0.928 | [20] 0.927 | [22] 0.927 | [23] 0.835 | [24] 0.619 | [29] 0.808 | [30] 0.927 | [31] 0.605 | [32] 0.906 | [33] 0.802 | [34] 0.921 | [35] 0.856 | [36] 0.668 | [38] 0.841 | [40] 0.933 | [41] 0.786 | [43] 0.772 | [44] 0.837 | [45] 0.718 | [46] 0.93 | [47] 0.852 | [48] 0.931 | [49] 0.941 | [50] 0.726 | [51] 0.927 | [52] 0.568 | [53] 0.914 | [54] 0.934 | [55] 0.645 | [56] 0.923 | [58] 0.836 | [59] 0.838 | [61] 0.927 | [62] 0.706 | [65] 0.927 | [67] 0.929 | [68] 0.934 | [69] 0.923 | [70] 0.919 | [71] 0.917

COC(=O)c1sccc1S(=O)(=O)Nc1cc(C(F)(F)F)cc(C(F)(F)F)c1
inactive: [1] 0.973 | [2] 0.967 | [3] 0.974 | [4] 0.974 | [5] 0.962 | [6] 0.973 | [7] 0.979 | [8] 0.957 | [9] 0.97 | [10] 0.967 | [11] 0.962 | [12] 0.969 | [13] 0.98 | [14] 0.971 | [15] 0.985 | [16] 0.936 | [17] 0.981 | [18] 0.965 | [19] 0.965 | [20] 0.974 | [21] 0.955 | [22] 0.962 | [23] 0.971 | [24] 1.03 | [25] 0.977 | [26] 1.07 | [27] 1.02 | [28] 1.06 | [29] 0.947 | [30] 0.978 | [31] 1.01 | [32] 0.9 | [33] 0.963 | [34] 0.97 | [35] 0.942 | [36] 1.07 | [37] 0.95 | [38] 0.956 | [39] 0.958 | [40] 0.969 | [41] 1.04 | [42] 0.902 | [43] 0.962 | [44] 0.966 | [45] 0.935 | [46] 0.972 | [47] 0.946 | [48] 0.971 | [49] 0.985 | [50] 0.956 | [51] 0.967 | [52] 0.997 | [53] 0.97 | [54] 0.961 | [55] 0.943 | [56] 0.971 | [57] 0.938 | [58] 0.955 | [59] 1.05 | [60] 0.934 | [61] 0.972 | [62] 0.987 | [63] 0.973 | [64] 0.97 | [65] 0.965 | [66] 0.967 | [67] 0.969 | [68] 0.955 | [69] 0.938 | [70] 0.974 | [71] 0.972
